# Assay results from PubChem BioAssay (EPA / NIEHS).
# Results filed as inconclusive are left out. Active and inactive are the calls of the source. The calls were made as follows, unless noted: active = hit-call score of the fitted dose curve at least 0.9, where 1 is the maximum; inactive = score below 0.9.
# Key:
# [1] = target: Glucocorticoid receptor (Homo sapiens) (UniProt P04150); experiment: ATG_GR_TRANS: Attagene TRANS-FACTORIAL HepG2 Assay for human Glucocorticoid Receptor (GR) (AID 2282978; active = hit-call score of the fitted dose curve at least 0.9, where 1 is the maximum;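 also: activators score as hits since higher reporter transcript over DMSO is fitted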); conditions: HepG2 Attagene TRANS GR reporter, mRNA transcription
# Chain of Glucocorticoid receptor (Homo sapiens) (P04150 whole entry, looked up): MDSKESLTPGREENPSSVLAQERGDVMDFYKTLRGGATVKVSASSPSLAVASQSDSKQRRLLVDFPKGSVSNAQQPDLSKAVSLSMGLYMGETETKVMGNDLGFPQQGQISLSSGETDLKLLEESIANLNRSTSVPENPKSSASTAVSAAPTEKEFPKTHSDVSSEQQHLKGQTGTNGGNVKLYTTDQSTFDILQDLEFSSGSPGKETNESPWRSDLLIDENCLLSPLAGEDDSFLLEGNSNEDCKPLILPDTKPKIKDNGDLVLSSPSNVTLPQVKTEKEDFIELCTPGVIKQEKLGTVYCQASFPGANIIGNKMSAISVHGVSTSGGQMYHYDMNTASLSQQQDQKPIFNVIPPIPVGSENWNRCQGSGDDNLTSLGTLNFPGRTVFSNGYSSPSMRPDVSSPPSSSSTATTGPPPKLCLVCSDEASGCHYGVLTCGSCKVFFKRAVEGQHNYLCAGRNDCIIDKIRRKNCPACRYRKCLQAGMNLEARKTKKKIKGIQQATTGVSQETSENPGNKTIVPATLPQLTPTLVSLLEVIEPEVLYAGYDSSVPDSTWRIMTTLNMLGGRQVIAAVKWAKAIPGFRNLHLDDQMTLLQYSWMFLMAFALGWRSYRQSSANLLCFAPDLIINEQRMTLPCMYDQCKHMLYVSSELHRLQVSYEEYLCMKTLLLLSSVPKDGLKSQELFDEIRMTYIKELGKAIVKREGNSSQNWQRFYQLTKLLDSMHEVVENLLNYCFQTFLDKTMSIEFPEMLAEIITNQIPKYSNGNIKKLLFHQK
# Procedure, shortened: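 Multiplexed TRANS reporter system, HepG2; 24 h exposure; RNA → oligo(dT) RT → reporter-specific PCR → 6-FAM primer extension → HpaI cut → CE fluorescence. Gain-of-signal vs DMSO.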
# [2] = ATG_M_06_TRANS: Attagene TRANS-FACTORIAL HepG2 Assay for M06 Transcription Factor (Internal Marker) (AID 2282983; active = hit-call score of the fitted dose curve at least 0.9, where 1 is the maximum;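 also: reporter transcript level by RT-PCR then capillary electrophoresis fluorescence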); conditions: HepG2 Attagene TRANS M06 internal marker reporter
# Procedure, shortened: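 Multi-reporter-transfected HepG2, 24 h treatment; reporter transcripts quantified via RT-PCR, primer-extension labelling and CE. DMSO-normalized gain-of-signal fit.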
# [3] = target: Transcriptional activator Myb (Homo sapiens) (UniProt P10242); experiment: ATG_Myb_CIS: Attagene CIS-FACTORIAL HepG2 Assay for human Myeloblastosis (Myb) Proto-Oncogene Transcription Factor (AID 2282986); conditions: HepG2 Attagene CIS-FACTORIAL Myb reporter transcription; actives raise or lower the signal
# Chain of Transcriptional activator Myb (Homo sapiens) (P10242 whole entry, looked up): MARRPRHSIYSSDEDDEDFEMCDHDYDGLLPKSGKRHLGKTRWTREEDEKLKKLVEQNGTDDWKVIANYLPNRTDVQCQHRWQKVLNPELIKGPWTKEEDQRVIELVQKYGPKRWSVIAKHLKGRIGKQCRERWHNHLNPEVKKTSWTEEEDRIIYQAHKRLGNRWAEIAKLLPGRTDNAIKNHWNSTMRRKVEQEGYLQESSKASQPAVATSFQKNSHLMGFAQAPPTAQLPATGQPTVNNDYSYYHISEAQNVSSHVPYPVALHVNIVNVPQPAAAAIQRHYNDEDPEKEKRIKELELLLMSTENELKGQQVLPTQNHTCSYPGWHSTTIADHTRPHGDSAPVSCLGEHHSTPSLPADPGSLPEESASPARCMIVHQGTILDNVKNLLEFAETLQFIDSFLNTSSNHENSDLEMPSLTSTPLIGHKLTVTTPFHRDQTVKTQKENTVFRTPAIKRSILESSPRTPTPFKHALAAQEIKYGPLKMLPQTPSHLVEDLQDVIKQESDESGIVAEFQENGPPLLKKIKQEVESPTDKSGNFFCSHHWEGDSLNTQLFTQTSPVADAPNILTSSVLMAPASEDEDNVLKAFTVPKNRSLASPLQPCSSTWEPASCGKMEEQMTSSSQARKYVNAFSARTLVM
# Procedure, shortened: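 Endogenous transcription factor activity at a Myb-responsive cis element is reported in human liver HepG2 cells after 24 h chemical treatment. Reporter mRNA is detected by RT-PCR and capillary electrophoresis fluorescence, with DMSO as baseline.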
# [4] = target: Nuclear respiratory factor 1 (Homo sapiens) (UniProt Q16656); experiment: ATG_NRF1_CIS: Attagene CIS-FACTORIAL HepG2 Assay for human Nuclear Respiratory Factor 1 (NRF1) Orphan Gene (AID 2282987); conditions: HepG2 NRF1 cis-element reporter, Attagene multiplex; actives raise or lower the signal
# Chain of Nuclear respiratory factor 1 (Homo sapiens) (Q16656 whole entry, looked up): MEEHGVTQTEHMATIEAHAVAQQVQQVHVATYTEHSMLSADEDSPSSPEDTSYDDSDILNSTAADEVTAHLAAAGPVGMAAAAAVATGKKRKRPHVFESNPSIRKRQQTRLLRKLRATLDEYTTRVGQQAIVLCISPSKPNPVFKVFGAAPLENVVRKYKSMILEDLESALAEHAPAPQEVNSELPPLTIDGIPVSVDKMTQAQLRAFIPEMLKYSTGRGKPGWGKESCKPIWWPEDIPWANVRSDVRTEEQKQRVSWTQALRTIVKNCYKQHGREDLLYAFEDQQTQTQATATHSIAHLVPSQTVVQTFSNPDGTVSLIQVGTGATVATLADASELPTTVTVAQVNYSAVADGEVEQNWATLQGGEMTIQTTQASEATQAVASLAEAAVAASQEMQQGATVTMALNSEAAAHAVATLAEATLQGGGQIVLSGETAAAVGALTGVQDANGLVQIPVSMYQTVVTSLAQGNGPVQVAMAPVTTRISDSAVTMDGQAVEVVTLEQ
# Procedure, shortened: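 Human hepatoma HepG2 cells carrying transfected promoter-regulated reporter units were incubated with test chemicals for 24 h. Reporter transcripts were measured by RT-PCR plus capillary electrophoresis, and endpoints derived by bidirectional fitting with DMSO as baseline.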
# [5] = ATG_NFI_CIS: Attagene CIS-FACTORIAL HepG2 Assay for human Nuclear Factor I (NFI) (AID 2282989); conditions: HepG2 cis-regulatory reporter, NFI response element transcription; actives raise or lower the signal
# Procedure, shortened: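 After transient transfection of HepG2 with cis-promoter reporter constructs and 24 h dosing, RNA is reverse-transcribed, amplified, 6-FAM end-labelled and HpaI-digested before capillary analysis. Bidirectional curve fitting against DMSO.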
# [6] = target: Myc proto-oncogene protein (Homo sapiens) (UniProt P01106); experiment: ATG_Myc_CIS: Attagene CIS-FACTORIAL HepG2 Assay for human Myelocytomatosis (Myc) Proto-Oncogene Transcription Factor (AID 2282990); conditions: HepG2, Attagene cis-reporter transcription factor activity; actives raise or lower the signal
# Chain of Myc proto-oncogene protein (Homo sapiens) (P01106 whole entry, looked up): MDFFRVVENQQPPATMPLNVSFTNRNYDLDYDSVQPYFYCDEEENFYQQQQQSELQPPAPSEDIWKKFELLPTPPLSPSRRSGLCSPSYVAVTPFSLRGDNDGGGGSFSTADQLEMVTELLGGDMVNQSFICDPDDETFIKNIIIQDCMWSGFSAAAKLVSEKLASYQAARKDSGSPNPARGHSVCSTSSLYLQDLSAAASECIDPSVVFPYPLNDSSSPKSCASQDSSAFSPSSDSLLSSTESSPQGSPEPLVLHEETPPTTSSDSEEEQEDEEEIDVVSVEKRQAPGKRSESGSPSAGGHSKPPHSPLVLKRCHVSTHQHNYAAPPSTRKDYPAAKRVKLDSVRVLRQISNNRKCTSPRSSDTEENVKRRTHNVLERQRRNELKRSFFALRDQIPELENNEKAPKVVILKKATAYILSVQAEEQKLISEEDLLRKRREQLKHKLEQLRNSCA
# Procedure, shortened: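 Cells of the HepG2 human liver line bear multiple cis-driven reporter transcription units. Reporter mRNA after 24 h exposure is reverse-transcribed, amplified, labelled and resolved by capillary electrophoresis, with gain- or loss-of-signal fitting relative to DMSO.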
# [7] = ATG_NRF2_ARE_CIS: Attagene CIS-FACTORIAL HepG2 Assay for human Nuclear Factor Erythroid 2 Related Factor 2 (NFR2) response to Antioxidant Response Elements (ARE) (AID 2282992); conditions: HepG2 Attagene ARE/NRF2 reporter, transcription factor activity; actives raise or lower the signal
# Procedure, shortened: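 Endogenous transcription factor activity in human liver HepG2 cells is tracked via a cis-element-driven reporter within a multiplexed set. mRNA induction is read by RT-PCR and capillary electrophoresis after 24 h, with DMSO as baseline.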
# [8] = ATG_Oct_MLP_CIS: Attagene CIS-FACTORIAL HepG2 Assay for human Octamer-Binding Transcription Factor (Oct) (AID 2282993); conditions: HepG2 Attagene cis-factorial Oct reporter, mRNA; actives raise or lower the signal
# Procedure, shortened: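 Cells of the HepG2 line express promoter-controlled reporter sequences whose mRNA levels, after 24 h treatment, are measured by RT-PCR and capillary electrophoresis. Increases and decreases are scored relative to DMSO.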
# [9] = target: Cellular tumor antigen p53 (Homo sapiens) (UniProt P04637); experiment: ATG_p53_CIS: Attagene CIS-FACTORIAL HepG2 Assay for human p53 Transcription Factor (AID 2282994); conditions: HepG2 p53 cis-element reporter, Attagene mRNA; actives raise or lower the signal
# Chain of Cellular tumor antigen p53 (Homo sapiens) (P04637 whole entry, looked up, the tested form may be a part): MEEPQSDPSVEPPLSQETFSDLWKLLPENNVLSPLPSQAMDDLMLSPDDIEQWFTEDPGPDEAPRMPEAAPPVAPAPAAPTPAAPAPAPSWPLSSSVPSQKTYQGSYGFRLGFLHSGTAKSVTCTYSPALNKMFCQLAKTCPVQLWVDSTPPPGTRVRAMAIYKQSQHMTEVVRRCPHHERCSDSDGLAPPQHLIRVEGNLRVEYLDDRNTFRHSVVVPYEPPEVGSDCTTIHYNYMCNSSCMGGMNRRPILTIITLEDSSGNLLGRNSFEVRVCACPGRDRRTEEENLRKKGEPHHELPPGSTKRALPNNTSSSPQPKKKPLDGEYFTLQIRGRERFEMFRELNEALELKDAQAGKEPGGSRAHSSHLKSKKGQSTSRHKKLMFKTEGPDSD
# Procedure, shortened: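 Steps: transfect HepG2 with multiplexed cis reporter constructs; dose chemicals 24 h; extract RNA, reverse-transcribe, PCR-amplify reporter sequences; FAM-label, HpaI-digest, resolve fragments by CE. Activity fitted both directions relative to DMSO.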
# [10] = BSK_3C_TissueFactor: BioMAP Diversity Plus: 3C Assay for Tissue Factor Biomarker Activity (AID 2282997); conditions: BioMAP 3C HUVEC, tissue factor biomarker readout; actives raise or lower the signal
# Procedure, shortened: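 In this endothelial system, HUVEC are treated for 24 h and Tissue Factor is assessed by ELISA, normalised to DMSO.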
# [11] = BSK_3C_uPAR: BioMAP Diversity Plus: 3C Assay for Urokinase-type plasminogen activator receptor (uPAR) Biomarker Activity (AID 2282998); conditions: BioMAP 3C HUVEC, uPAR biomarker ELISA; actives raise or lower the signal
# Procedure, shortened: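 Endothelial primary cells of human umbilical vein origin received test chemical; 24 h later uPAR was assayed by ELISA. Fitting was bidirectional, DMSO as negative control.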
# [12] = BSK_3C_VCAM1: BioMAP Diversity Plus: 3C Assay for Vascular cell adhesion molecule 1 (VCAM1) Biomarker Activity (AID 2282999); conditions: BioMAP 3C HUVEC, VCAM1 ELISA, cytokine-stimulated; actives raise or lower the signal
# Procedure, shortened: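 Activity fitted in both directions relative to DMSO, with ELISA measurement of the surface marker on primary HUVEC (3C) at 24 h post-treatment; parallel SRB staining (0.1% SRB, TCA-fixed, 560 nm) flagged overt cytotoxicity.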
# [13] = target: human Peroxisome Proliferator-activated Receptor alpha (PPARa), PPARA (gene 5465) (UniProt Q07869); experiment: ATG_PPARa_TRANS: Attagene TRANS-FACTORIAL HepG2 Assay for human Peroxisome Proliferator-activated Receptor alpha (PPARa) (AID 2283001; active = hit-call score of the fitted dose curve at least 0.9, where 1 is the maximum;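 as to AC50: potency for gain of reporter signal over DMSO so agonist or activator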)
# Chain of human Peroxisome Proliferator-activated Receptor alpha (PPARa), PPARA (gene 5465) (Q07869 whole entry, looked up, the tested form may be a part): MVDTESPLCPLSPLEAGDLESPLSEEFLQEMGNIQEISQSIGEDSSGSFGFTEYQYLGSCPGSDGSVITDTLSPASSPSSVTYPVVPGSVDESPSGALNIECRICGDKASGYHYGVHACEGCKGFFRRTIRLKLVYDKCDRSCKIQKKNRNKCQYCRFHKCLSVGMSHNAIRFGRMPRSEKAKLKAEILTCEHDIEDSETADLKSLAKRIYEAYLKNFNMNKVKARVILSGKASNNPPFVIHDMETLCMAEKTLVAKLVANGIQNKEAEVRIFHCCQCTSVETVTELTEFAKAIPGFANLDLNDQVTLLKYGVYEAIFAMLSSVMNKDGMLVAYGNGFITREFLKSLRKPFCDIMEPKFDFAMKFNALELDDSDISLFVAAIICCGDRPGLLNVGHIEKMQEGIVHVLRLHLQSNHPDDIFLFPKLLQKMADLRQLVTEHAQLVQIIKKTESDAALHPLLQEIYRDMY
# Procedure, shortened: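 Reporter transcripts quantified by RT-PCR plus capillary electrophoresis after 24 h treatment, fitted upward relative to DMSO. Cells: human HepG2 transiently carrying multiple GAL4-UAS reporter units driven by NR-Gal4 chimeras.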
# [14] = target: Hepatocyte nuclear factor 4-alpha (Homo sapiens) (UniProt P41235); experiment: ATG_HNF4a_TRANS: Attagene TRANS-FACTORIAL HepG2 Assay for human Hepatocyte Nuclear Factor 4 alpha (HNF4a) (AID 2282982; active = hit-call score of the fitted dose curve at least 0.9, where 1 is the maximum); conditions: HepG2 HNF4a transactivation reporter, mRNA readout
# Chain of Hepatocyte nuclear factor 4-alpha (Homo sapiens) (P41235 whole entry, looked up, the tested form may be a part): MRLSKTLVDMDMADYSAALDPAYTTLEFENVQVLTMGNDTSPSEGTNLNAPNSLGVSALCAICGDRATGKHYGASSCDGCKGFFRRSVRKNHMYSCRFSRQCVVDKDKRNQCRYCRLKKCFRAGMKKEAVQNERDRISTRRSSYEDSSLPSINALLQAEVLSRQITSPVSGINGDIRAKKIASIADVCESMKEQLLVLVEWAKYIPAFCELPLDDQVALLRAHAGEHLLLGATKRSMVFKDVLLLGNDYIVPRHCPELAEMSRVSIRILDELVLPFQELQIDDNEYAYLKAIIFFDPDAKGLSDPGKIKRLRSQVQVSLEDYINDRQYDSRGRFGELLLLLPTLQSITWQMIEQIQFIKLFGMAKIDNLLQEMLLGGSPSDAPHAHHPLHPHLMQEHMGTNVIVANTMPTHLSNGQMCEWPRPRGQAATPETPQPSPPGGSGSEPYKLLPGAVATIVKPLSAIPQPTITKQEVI
# Procedure, shortened: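 Activity of an exogenous HNF4a–Gal4 fusion scored as induced GAL4-UAS reporter transcripts after 24 h chemical exposure of transfected human HepG2 cells. Read-out via RT-PCR with 6-FAM labelling and capillary electrophoresis; rise over DMSO baseline.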
# [15] = ATG_NF_kB_CIS: Attagene CIS-FACTORIAL HepG2 Assay for human Nuclear Factor Kappa B (NF-kB) (AID 2282991); conditions: HepG2 Attagene cis-factorial NF-kB reporter mRNA; actives raise or lower the signal
# Procedure, shortened: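 Multiplexed cis-reporter assay in transiently transfected HepG2. 24 h treatment; RNA isolated, RT-PCR, labelled fragments resolved by CE. DMSO baseline.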
# [16] = ATG_M_32_TRANS: Attagene TRANS-FACTORIAL HepG2 Assay for M32 Transcription Factor (Internal Marker) (AID 2282984; active = hit-call score of the fitted dose curve at least 0.9, where 1 is the maximum;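 also: transcript level of a background control reporter unit measured by RT-PCR and capillary electrophoresis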); conditions: HepG2 Attagene TRANS M32 internal marker reporter
# Procedure, shortened: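 Internal background reporter in transfected HepG2: after 24 h chemical exposure, RNA reverse-transcribed, reporter cDNA amplified, fluorescently labelled and HpaI-cut, then sized by capillary electrophoresis. Gain of signal fitted against DMSO control.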
# [17] = target: Nuclear receptor subfamily 4 group A member 2 (Homo sapiens) (UniProt P43354); experiment: ATG_NURR1_TRANS: Attagene TRANS-FACTORIAL HepG2 Assay for human Nuclear Receptor Related Protein 1 (NURR1) (AID 2282985; active = hit-call score of the fitted dose curve at least 0.9, where 1 is the maximum); conditions: HepG2 Attagene TRANS reporter, mRNA readout
# Chain of Nuclear receptor subfamily 4 group A member 2 (Homo sapiens) (P43354 whole entry, looked up, the tested form may be a part): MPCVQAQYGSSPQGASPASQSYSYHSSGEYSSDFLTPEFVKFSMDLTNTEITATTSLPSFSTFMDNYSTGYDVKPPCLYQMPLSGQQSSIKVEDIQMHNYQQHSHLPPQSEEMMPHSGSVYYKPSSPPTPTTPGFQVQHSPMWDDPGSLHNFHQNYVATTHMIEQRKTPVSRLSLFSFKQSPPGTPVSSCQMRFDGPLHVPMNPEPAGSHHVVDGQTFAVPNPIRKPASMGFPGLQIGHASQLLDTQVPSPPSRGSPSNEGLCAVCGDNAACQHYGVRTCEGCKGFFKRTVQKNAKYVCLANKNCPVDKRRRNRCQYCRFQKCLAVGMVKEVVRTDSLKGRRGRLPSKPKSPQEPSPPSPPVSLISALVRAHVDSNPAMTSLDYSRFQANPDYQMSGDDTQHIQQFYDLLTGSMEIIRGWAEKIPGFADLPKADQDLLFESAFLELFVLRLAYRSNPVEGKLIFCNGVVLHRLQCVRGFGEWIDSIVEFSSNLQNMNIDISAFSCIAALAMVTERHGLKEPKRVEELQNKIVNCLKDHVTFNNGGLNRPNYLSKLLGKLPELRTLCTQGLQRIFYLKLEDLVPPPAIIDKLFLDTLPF
# Procedure, shortened: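 Reporter transcript induction, measured by RT-PCR with fluorescent labelling, HpaI digestion and capillary electrophoresis, after 24 hr dosing of human HepG2 cells transiently expressing an exogenous NR-Gal4 fusion with GAL4-UAS-driven reporters; DMSO as baseline.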
# [18] = BSK_4H_Eotaxin3: BioMAP Diversity Plus: 4H Assay for Eotaxin 3 Biomarker Activity (AID 2283000); conditions: primary human endothelial cells (HUVEC); actives raise or lower the signal;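 as to outcome: CCL26 protein level quantified by ELISA in parallel with SRB cytotoxicity check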
# Procedure, shortened: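 ELISA quantitation of CCL26 (Eotaxin-3) protein from chemically dosed human vascular endothelial cells at 24 h; increases and decreases both scored relative to DMSO-treated baseline.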
# [19] = target: Oxysterols receptor LXR-beta (Homo sapiens) (UniProt P55055); experiment: ATG_LXRb_TRANS: Attagene TRANS-FACTORIAL HepG2 Assay for human Liver X Receptor beta (LXRb) (AID 2282981; active = hit-call score of the fitted dose curve at least 0.9, where 1 is the maximum); conditions: HepG2 Attagene TRANS GAL4-LXRb reporter, mRNA
# Chain of Oxysterols receptor LXR-beta (Homo sapiens) (P55055 whole entry, looked up, the tested form may be a part): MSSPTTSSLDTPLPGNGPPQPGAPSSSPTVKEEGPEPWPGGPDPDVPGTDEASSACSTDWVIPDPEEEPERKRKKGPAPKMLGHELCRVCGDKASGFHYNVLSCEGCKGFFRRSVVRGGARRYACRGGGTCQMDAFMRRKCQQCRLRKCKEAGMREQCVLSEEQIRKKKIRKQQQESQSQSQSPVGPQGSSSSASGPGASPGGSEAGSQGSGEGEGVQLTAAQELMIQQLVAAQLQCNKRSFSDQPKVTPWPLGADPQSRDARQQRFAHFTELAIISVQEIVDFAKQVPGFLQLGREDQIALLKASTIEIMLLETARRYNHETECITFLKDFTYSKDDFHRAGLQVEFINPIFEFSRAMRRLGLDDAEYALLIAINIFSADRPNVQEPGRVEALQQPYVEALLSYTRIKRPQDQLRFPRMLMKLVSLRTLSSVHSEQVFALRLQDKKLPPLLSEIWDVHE
# Procedure, shortened: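 After 24 h chemical treatment of transfected HepG2 cells carrying exogenous NR-Gal4 chimeras, reporter mRNA was quantified by fluorescent RT-PCR and capillary electrophoresis; activity taken as increase over DMSO controls.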
smiles,measurement,setting,value
CC(C)=CCC/C(C)=C/CO,outcome,[1],inactive
same,outcome,[2],inactive
same,outcome,[3],inactive
same,outcome,[4],inactive
same,outcome,[5],inactive
same,outcome,[6],inactive
same,outcome,[7],inactive
same,outcome,[8],inactive
same,outcome,[9],inactive
same,outcome,[10],inactive
same,outcome,[11],inactive
same,outcome,[12],inactive
same,outcome,[13],inactive
O=C(O)CCN(C1(C(=O)NO)CCCC1)S(=O)(=O)c1ccc(Oc2ccc(F)cc2)cc1,outcome,[14],inactive
same,outcome,[3],inactive
same,outcome,[4],inactive
same,outcome,[5],inactive
same,outcome,[6],inactive
same,outcome,[15],inactive
same,outcome,[7],inactive
same,outcome,[8],inactive
same,outcome,[9],inactive
same,outcome,[10],inactive
same,outcome,[11],inactive
same,outcome,[12],inactive
same,outcome,[13],inactive
CCOC(=O)COc1ccc2c(c1)CC(NCC(O)c1cccc(Cl)c1)CC2 (stereo unspecified),outcome,[16],inactive
same,outcome,[17],inactive
same,outcome,[3],inactive
same,outcome,[4],inactive
same,outcome,[5],inactive
same,outcome,[6],inactive
same,outcome,[15],inactive
same,outcome,[7],inactive
same,outcome,[8],inactive
same,AC50,[9],49.8 µM (active)
same,AC50,[10],33 µM (active)
same,AC50,[11],28.5 µM (active)
same,AC50,[18],34.3 µM (active)
same,AC50,[13],33 µM (active)
CCOC(=O)CC(CC(=O)OCC)(OC(C)=O)C(=O)OCC,outcome,[16],inactive
same,outcome,[17],inactive
same,outcome,[3],inactive
same,outcome,[4],inactive
same,outcome,[5],inactive
same,outcome,[6],inactive
same,outcome,[15],inactive
same,AC50,[7],61.4 µM (active)
same,outcome,[8],inactive
same,outcome,[9],inactive
same,outcome,[10],inactive
same,outcome,[11],inactive
same,outcome,[18],inactive
same,outcome,[13],inactive
O=C(O)c1cccc(N(Cc2cccnc2)c2ccc(OC(F)F)c(OC(F)F)c2)c1,outcome,[14],inactive
same,outcome,[2],inactive
same,outcome,[16],inactive
same,outcome,[3],inactive
same,outcome,[4],inactive
same,outcome,[5],inactive
same,outcome,[6],inactive
same,AC50,[15],27.7 µM (active)
same,outcome,[7],inactive
same,outcome,[8],inactive
same,AC50,[9],35.7 µM (active)
same,AC50,[10],14.7 µM (active)
same,outcome,[11],inactive
same,outcome,[13],inactive
Cc1ccc(S(=O)(=O)O)cc1C,outcome,[14],inactive
same,outcome,[16],inactive
same,outcome,[17],inactive
same,outcome,[3],inactive
same,outcome,[4],inactive
same,outcome,[5],inactive
same,outcome,[6],inactive
same,outcome,[7],inactive
same,outcome,[8],inactive
same,outcome,[10],inactive
same,outcome,[11],inactive
same,outcome,[13],inactive
CCCCCCCCCCCCc1ccccc1,outcome,[2],inactive
same,outcome,[16],inactive
same,outcome,[3],inactive
same,outcome,[4],inactive
same,outcome,[5],inactive
same,outcome,[6],inactive
same,outcome,[15],inactive
same,outcome,[7],inactive
same,outcome,[8],inactive
same,outcome,[10],inactive
same,outcome,[11],inactive
same,outcome,[12],inactive
CCOCCOCCOCCO,outcome,[19],inactive
same,outcome,[17],inactive
same,outcome,[3],inactive
same,outcome,[4],inactive
same,outcome,[5],inactive
same,outcome,[6],inactive
same,outcome,[15],inactive
same,outcome,[7],inactive
same,outcome,[8],inactive
same,outcome,[10],inactive
same,outcome,[11],inactive
same,outcome,[18],inactive
Cc1ccc(C)c(O)c1,outcome,[2],inactive
same,outcome,[16],inactive
same,outcome,[3],inactive
same,outcome,[4],inactive
same,outcome,[5],inactive
same,outcome,[6],inactive
same,outcome,[7],inactive
same,outcome,[8],inactive
same,outcome,[9],inactive
same,outcome,[10],inactive
same,outcome,[11],inactive
same,outcome,[18],inactive
